Results: PubChem BioAssay
Active and inactive are the calls of the source.

How the values were obtained:
[1] = optical density shifts of acrAB sulA E. coli – strain DRC41, OD650, 48 h, E. coli filamentation inducer project, primary screen (AID 1152); conditions: higher = more signal, called active from +8 up or from −8 down;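 further: E. coli MC1000 strain DRC41 lacking acrAB efflux pump and sulA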
[2] = probe aLefty1 binding on compound microarray – biochemical, small-molecule microarray, 635/667 nm fluorescence, primary screen (AID 1153); conditions: higher = more signal;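 further: score merges spot fluorescence with signal-to-noise ratio from the scanned slide images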
[3] = plasmodial surface anion channel blockers, osmotic lysis – cell-based, P. falciparum Indochina, OD700, 1 h, primary screen (AID 1154); conditions: P. falciparum Indochina infected RBC osmotic lysis, higher = more signal, called active from +8 up or from −8 down
[4] = plasmodial surface anion channel blockers, osmotic lysis – cell-based, P. falciparum Indochina, OD700, 2 h, primary screen (AID 1155);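 further: lysis reports solute entry through the parasite surface anion channel PSAC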; conditions: P. falciparum Indochina infected erythrocytes, higher = more signal, called active from +8 up or from −8 down
[5] = changes in parasitized red cell lysis, either direction – P. falciparum Indochina, OD700, 3 h, PSAC antagonist project, primary screen (AID 1156); conditions: P. falciparum-infected erythrocytes, osmotic lysis, higher = more signal, called active from +8 up or from −8 down
[6] = plasmodial surface anion channel blockers, osmotic lysis – cell-based, P. falciparum Indochina, OD700, 18 h, primary screen (AID 1157); conditions: P. falciparum Indochina infected erythrocytes, osmotic lysis OD700, 18 h; higher = more signal, called active from +8 up or from −8 down
[7] = S6 kinase pathway phospho-S6 level changes – cell-based, A549, cytoblot, luminescence, serum-stimulated, primary screen (AID 1158); conditions: 5 h, higher = more signal;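 further: serum-stimulated A549 lung adenocarcinoma cells; signal is phosphorylated S6 detected by cytoblot immunostaining with HRP secondary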
[8] = molecular target: NADPH oxidase 2 (Homo sapiens) (UniProt P04839); assay: compounds shifting NOX2 Amplex Red fluorescence – cell-based, HEK293-NOX2, PMA-stimulated, NOX inhibitor project, primary screen (AID 1159); conditions: 45 min, higher = more signal, called active from +8 up or from −8 down; further: test concentration not given here
[9] = molecular target: NADPH oxidase 4 (Homo sapiens) (UniProt Q9NPH5); assay: compounds shifting NOX4 Amplex Red fluorescence – cell-based, HEK293-NOX4, tetracycline-induced, NOX inhibitor project, primary screen (AID 1160); conditions: HEK293-NOX4, Amplex Red H2O2 fluorescence, 45 min; higher = more signal, called active from +8 up or from −8 down
[10] = molecular target: NADPH oxidase 5 (Homo sapiens) (UniProt Q96PH1); assay: compounds shifting NOX5 Amplex Red fluorescence – cell-based, HEK293-NOX5, NOX inhibitor project, primary screen (AID 1161); conditions: HEK293-NOX5, ionomycin, 45 min, higher = more signal
NADPH oxidase 5 (Homo sapiens), sequence (Q96PH1 whole entry, looked up): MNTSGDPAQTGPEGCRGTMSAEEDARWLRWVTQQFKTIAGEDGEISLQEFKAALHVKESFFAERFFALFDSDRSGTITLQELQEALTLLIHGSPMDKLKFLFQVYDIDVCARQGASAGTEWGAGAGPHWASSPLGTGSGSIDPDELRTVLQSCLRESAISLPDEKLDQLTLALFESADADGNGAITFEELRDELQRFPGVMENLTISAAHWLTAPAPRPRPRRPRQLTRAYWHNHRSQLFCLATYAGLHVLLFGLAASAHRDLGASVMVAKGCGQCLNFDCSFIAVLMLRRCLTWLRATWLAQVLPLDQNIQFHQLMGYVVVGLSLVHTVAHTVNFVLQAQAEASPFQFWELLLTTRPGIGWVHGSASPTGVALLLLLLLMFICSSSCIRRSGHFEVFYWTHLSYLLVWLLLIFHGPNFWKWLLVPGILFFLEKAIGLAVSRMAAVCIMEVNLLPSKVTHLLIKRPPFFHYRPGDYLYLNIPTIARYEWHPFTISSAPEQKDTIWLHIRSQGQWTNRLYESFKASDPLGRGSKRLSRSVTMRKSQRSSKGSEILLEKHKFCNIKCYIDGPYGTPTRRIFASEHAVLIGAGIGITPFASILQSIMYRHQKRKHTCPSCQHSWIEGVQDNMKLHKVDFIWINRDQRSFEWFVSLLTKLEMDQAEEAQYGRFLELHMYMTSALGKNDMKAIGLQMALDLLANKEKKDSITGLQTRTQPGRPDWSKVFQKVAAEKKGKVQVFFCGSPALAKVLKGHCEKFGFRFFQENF

NADPH oxidase 4 (Homo sapiens), sequence (Q9NPH5 whole entry, looked up): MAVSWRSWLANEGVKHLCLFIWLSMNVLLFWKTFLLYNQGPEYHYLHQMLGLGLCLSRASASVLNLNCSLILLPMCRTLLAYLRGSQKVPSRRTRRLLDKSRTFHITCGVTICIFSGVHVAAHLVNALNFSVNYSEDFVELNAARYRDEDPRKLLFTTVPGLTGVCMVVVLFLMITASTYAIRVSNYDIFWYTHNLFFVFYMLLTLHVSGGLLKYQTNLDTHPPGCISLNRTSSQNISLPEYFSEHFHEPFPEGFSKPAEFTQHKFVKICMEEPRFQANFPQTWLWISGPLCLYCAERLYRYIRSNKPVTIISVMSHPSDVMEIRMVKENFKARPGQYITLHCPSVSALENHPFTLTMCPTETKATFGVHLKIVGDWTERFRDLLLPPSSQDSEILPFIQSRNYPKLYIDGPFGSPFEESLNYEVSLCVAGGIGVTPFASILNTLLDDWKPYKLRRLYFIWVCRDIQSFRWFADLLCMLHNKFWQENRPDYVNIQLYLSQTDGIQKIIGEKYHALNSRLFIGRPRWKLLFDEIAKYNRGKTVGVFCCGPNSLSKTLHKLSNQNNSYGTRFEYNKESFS
NADPH oxidase 2 (Homo sapiens), sequence (P04839 whole entry, looked up): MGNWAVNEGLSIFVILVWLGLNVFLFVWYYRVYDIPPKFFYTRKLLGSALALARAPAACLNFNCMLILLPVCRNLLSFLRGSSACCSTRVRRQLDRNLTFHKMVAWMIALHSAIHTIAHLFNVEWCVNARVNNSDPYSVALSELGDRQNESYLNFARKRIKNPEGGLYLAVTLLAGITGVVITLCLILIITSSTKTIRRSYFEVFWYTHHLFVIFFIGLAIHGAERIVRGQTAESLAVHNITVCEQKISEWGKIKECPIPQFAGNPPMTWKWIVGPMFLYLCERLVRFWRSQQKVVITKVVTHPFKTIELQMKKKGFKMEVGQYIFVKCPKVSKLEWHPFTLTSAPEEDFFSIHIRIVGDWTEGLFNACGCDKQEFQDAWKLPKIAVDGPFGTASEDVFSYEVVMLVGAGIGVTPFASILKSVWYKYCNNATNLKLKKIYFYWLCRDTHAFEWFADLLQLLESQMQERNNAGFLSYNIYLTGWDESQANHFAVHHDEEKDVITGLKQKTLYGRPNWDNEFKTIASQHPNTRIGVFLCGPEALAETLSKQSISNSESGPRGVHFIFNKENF

| Compound | z-score [1] | composite z-score [2] | z-score [3] | z-score [4] | z-score [5] | z-score [6] | z-score [7] | z-score [8] | z-score [9] | z-score [10] |
| --- | --- | --- | --- | --- | --- | --- | --- | --- | --- | --- |
| CCOc1cc(C(O)C2C=CC3C(=O)NC(=O)C3N2Nc2ccccn2)ccc1O (stereo not given) | -1.17 (inactive) | 0.0253 | -0.251 (inactive) | 0.519 (inactive) | -0.195 (inactive) | 0.828 (inactive) | -1.27 | -1.35 (inactive) | -3.69 (inactive) | -1.57 |
| CCOC(=O)C1=CC[C@@H](c2ccccc2)N(S(=O)(=O)c2ccc(C)cc2)[C@H]1C=C(C)C | -0.179 (inactive) | 0.129 | 2.27 (inactive) | 1.42 (inactive) | -0.627 (inactive) | 0.756 (inactive) | -0.459 | -0.0156 (inactive) | 1.39 (inactive) | 1.43 |
| CCOC(=O)C1=CC[C@@H](c2ccc(N(CC)CC)cc2)N(S(=O)(=O)c2ccc(C)cc2)[C@H]1c1ccc([N+](=O)[O-])cc1 | -1.24 (inactive) | 0.437 | 1.66 (inactive) | 0.86 (inactive) | 0.723 (inactive) | 0.779 (inactive) | -0.779 | 0.599 (inactive) | -1.37 (inactive) | -0.131 |
| COCCCNC(=O)[C@@]1(Cc2ccccc2I)c2ccccc2C(=O)N(Cc2ccccc2Cl)[C@H]1c1ccc(CO)cc1 | 0.437 (inactive) | -0.0346 | 5.51 (inactive) | 0.303 (inactive) | 0.65 (inactive) | 0.13 (inactive) | 0.984 | 0.374 (inactive) | -0.881 (inactive) | -2.14 |
| CC(C)CCC[C@@H](C)[C@H]1CC[C@@]2(C)C3=C(CC[C@]12C)[C@@]1(C)CC[C@H](OC(=O)C(C)(C)C)C(C)(C)C1CC3 (stereo not given in full) | 0.836 (inactive) | -0.374 | -0.0452 (inactive) | -0.698 (inactive) | -0.647 (inactive) | -1.07 (inactive) | 2.9 | 0.249 (inactive) | 0.4 (inactive) | 1.29 |
| COc1cc(C(O)C2C=CC3C(=O)N(C)C(=O)C3N2NC(=O)OC(C)(C)C)cc(OC)c1OC (stereo not given) | -1.47 (inactive) | 0.733 | -0.249 (inactive) | 1 (inactive) | -0.226 (inactive) | 1.12 (inactive) | -1.27 | -0.231 (inactive) | -0.726 (inactive) | -1.48 |
| CCCNC(=O)[C@@H]1c2ccccc2C(=O)N(CC23CC4CC(CC(C4)C2)C3)[C@H]1c1ccc(CO)cc1 | -0.59 (inactive) | 0.376 | 2.45 (inactive) | 0.79 (inactive) | 1.88 (inactive) | 0.276 (inactive) | 0.171 | 0.717 (inactive) | -1.2 (inactive) | -2.76 |
| CCCCC(=C=CC[C@H](O)c1ccccc1OCCO)C[C@H](O)c1ccccn1 | 1.47 (inactive) | -0.0536 | 4.7 (inactive) | 1.16 (inactive) | 2.3 (inactive) | 0.576 (inactive) | 0.822 | -0.778 (inactive) | -0.193 (inactive) | -1.37 |
| CN(C)C(=O)[C@@]1(CCC(=O)OC(C)(C)C)COC(c2ccc(OCCCO)cc2)=N1 | 0.752 (inactive) | 0.3 | 9.27 (active) | 0.536 (inactive) | -0.674 (inactive) | 0.198 (inactive) | -0.449 | -0.0773 (inactive) | 0.829 (inactive) | 0.655 |
| CCCN1C(=O)[C@@]2(Cc3ccccc3)N=C(c3ccc(OCCCO)cc3)O[C@H]2c2ccccc21 | 0.299 (inactive) | 0.572 | 32.7 (active) | 33.7 (active) | 3.01 (inactive) | 5.2 (inactive) | -0.149 | -2.69 (inactive) | -0.584 (inactive) | -1.79 |
| COC(=O)c1c(CC[C@@H](CO)NC(=O)N[C@@H](C)Cn2cc(C3(O)CCCC3)nn2)oc(C(C)=O)c1C(=O)OC | -0.274 (inactive) | 0.0561 | 1.88 (inactive) | -0.8 (inactive) | 0.816 (inactive) | -1.45 (inactive) | 2.2 | -2.54 (inactive) | -1.84 (inactive) | -2.35 |
| CCCCC(=C=CC[C@H](O)c1cccc(OCCO)c1)C[C@H](O)COCc1ccccc1 | 0.483 (inactive) | -0.0984 | 15.3 (active) | 2.48 (inactive) | 0.658 (inactive) | 1.02 (inactive) | 0.949 | -2.67 (inactive) | -1.29 (inactive) | -2.41 |
| N#Cc1ccc(NN2C(C(O)c3ccccc3)C=CC3C(=O)N(c4ccccc4)C(=O)C32)cc1 (stereo not given) | -1.28 (inactive) | 0.0077 | 9.06 (active) | 0.611 (inactive) | 1.65 (inactive) | 0.58 (inactive) | -0.823 | -2.08 (inactive) | -5.5 (inactive) | -3.44 |
